# Data published in PubChem BioAssay.
# Records with an inconclusive call do not appear. Activity calls are given as the source filed them.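 How the source made its calls, unless noted: active means normalized viability below 100% at a tested concentration; inactive means the rest.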
# Assays:
# [1] = viability loss in pontine glioma line – cell-based, SU-DIPG-XVII, MIPE5.0, CellTiter-Glo, qHTS, dose response (AID 1347060; cut-off not given, nearly all actives have AC50 up to about 26 µM;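 further: cells exposed to compound for 48 hours before viability readout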); details: CellTiter-Glo ATP luminescence
# [2] = viability loss in pontine glioma line – cell-based, SU-DIPG-XIII, MIPE4.0, CellTiter-Glo, qHTS, dose response (AID 1347061; cut-off not given, nearly all actives have AC50 up to about 37 µM;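 further: cells exposed to compound for 48 hours before readout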); details: CellTiter-Glo ATP luminescence
# [3] = viability loss in pontine glioma line – cell-based, JHH-DIPG-1, MIPE4.0, CellTiter-Glo, qHTS, dose response (AID 1347062; cut-off not given, nearly all actives have AC50 up to about 27 µM;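 further: cells exposed to compound for two days before readout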); details: JHH-DIPG-1 viability, CellTiter-Glo ATP luminescence
# [4] = viability loss in pontine glioma line – cell-based, SU-DIPG-IV, MIPE4.0, CellTiter-Glo, qHTS, dose response (AID 1347063; cut-off not given, nearly all actives have AC50 up to about 30 µM;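 further: compound exposure lasted 48 hours before the viability readout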); details: CellTiter-Glo ATP luminescence
# [5] = viability loss in pontine glioma line – cell-based, SU-DIPG-XXV, MIPE5.0, CellTiter-Glo, qHTS, dose response (AID 1347065; cut-off not given, nearly all actives have AC50 up to about 26 µM;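 further: cells exposed to compound for 48 hours before ATP readout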); details: CellTiter-Glo ATP luminescence
# [6] = growth inhibition of DIPG cells – cell-based, MIPE4.0 library, CellTiter-Glo luminescence, qHTS (AID 1347066; cut-off not given, nearly all actives have AC50 up to about 30 µM;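 further: cells exposed to compound for 48 hours before readout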); details: SU-DIPG-VI viability, CellTiter-Glo ATP luminescence
# [7] = JHH-DIPG-1 glioma cell viability, MIPE5.0 library, CellTiter-Glo luminescence, qHTS (AID 1347067; cut-off not given, nearly all actives have AC50 up to about 26 µM;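 further: cells exposed to compound for 48 hours before readout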); details: JHH-DIPG-1 glioma viability, CellTiter-Glo ATP luminescence
# [8] = viability loss with induced miR-34 in A549 – imaging, A549 dox-inducible miR-34, nuclei and caspase counts, primary screen (AID 1347080;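 active means compounds whose cell count with miR-34 switched on is under 0.7 times the count with it off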); details: A549 miR-34 inducible, Hoechst nuclei count, 48 h
# [9] = compounds altering HSF1 focus formation in cells – imaging, Selleck Cancer Library (AID 1347162; in the data active means plate-normalised HSF1 focus index below about 0.46); details: human cells, HSF1 nuclear foci imaging, at 10 µM; SSMD: measured here: HSF1 foci SSMD mean; cell count: measured here: cell number; plate-normalised HSF1 focus index: stronger effect = lower value
# [10] = MELAS cybrid and Rieske KO viability enhancers – cell-based, MELAS cybrids, Rieske KO mouse fibroblasts, CellTiter-Glo, primary screen (AID 1508586;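 active means mean z-score across replicates of 1.96 or higher in either the MELAS or the Rieske mutant cell line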;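 further: z relative to plate mean and SD of compound and empty wells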); details: low glucose
# [11] = drug combination growth inhibition, ovarian cancer – cell-based, oncology-focused library, rucaparib conditional, profiling panel (AID 1508598); details: patient-derived ovarian cancer cells, CellTiter-Glo viability, 144 h, stronger effect = lower value
# [12] = growth inhibition, single agent or in combination, cell-based, chromothripsis tumors, cisplatin or BGB combos (AID 1671449; in the data active means inhibition above about 80%;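 further: cells exposed for 96 hours; 0% = vehicle DMSO and 100% = killing by high DMSO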); details: LFS_MB_P medulloblastoma cells
# [13] = growth inhibition, single agent and combos, cell-based, chromothripsis tumors, cisplatin or BGB combos (AID 1671450; in the data active means inhibition above about 80%;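 further: cells exposed to compound for four days; 0% = vehicle DMSO and 100% = cell killing by high DMSO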); details: HDN33 neuroblastoma cells, stronger effect = higher value
# [14] = growth inhibition, single agents and combos, ICB984, cell-based, cisplatin or BGB combos, synergistic combos for chromothripsis tumors (AID 1671451; call rule not given here;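 further: cells exposed for 96 hours before readout; 0% = vehicle DMSO and 100% = killing by high DMSO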); details: ICB984 medulloblastoma cells, drug combinations, stronger effect = higher value
# [15] = growth inhibition, single agents and combos, HTB85, cell-based, BGB or cisplatin IC20 combos, synergistic combos for chromothripsis tumors (AID 1671453; in the data active means inhibition above about 80%;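 further: cells exposed for 96 hours before readout; 0% = vehicle DMSO and 100% = high DMSO killing control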); details: HTB85 osteosarcoma cells, drug combinations, stronger effect = higher value
# [16] = growth inhibition, MDA-MB-436, cell-based, BGB or cisplatin combos, synergistic combos for chromothripsis tumors (AID 1671458; call rule not given here;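 further: cells exposed for 96 hours; 0% = vehicle DMSO and 100% = killing by high DMSO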); details: MDA-MB-436 breast carcinoma growth inhibition, drug combinations, stronger effect = higher value
# [17] = BT084 cell growth, single and combined drugs, ICGC_MB145, cisplatin and BGB IC40 combos (AID 1671461; in the data active means inhibition above about 80%;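 further: cells exposed to drugs for 96 hours; 0% = vehicle DMSO and 100% = high DMSO full killing control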); details: BT084 medulloblastoma cells, drug combinations, stronger effect = higher value
# [18] = RCMB18 cell growth, single agent and combined, cisplatin and BGB IC40 combos (AID 1671462; in the data active means inhibition above about 80%;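 further: cells exposed to compound for four days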); details: RCMB18 medulloblastoma cells, stronger effect = higher value
compound,measurement,setting,value
CN(C)Cc1c(C(=O)NCCOc2ccc(C(=O)NO)cc2)oc2ccccc12,AC50,[1],4170 nM (active)
same,AC50,[2],4690 nM (active)
same,AC50,[3],935 nM (active)
same,AC50,[4],3320 nM (active)
same,AC50,[5],833 nM (active)
same,AC50,[6],2960 nM (active)
same,AC50,[7],934 nM (active)
same,fold change,"[8]; stronger effect = lower value, cell number ratio, induced over uninduced",1.4 (inactive)
same,fold change,[8]; measured here: relative caspase fold change +Dox/-Dox,0.9
same,cell count,"[8]; measured here: total cells with miR-34 induction, stronger effect = lower value",1280
same,cell count,[8]; measured here: total cells without miR-34 induction,916
same,SSMD,[9],0.722
same,cell count,[9],7540
same,plate-normalised HSF1 focus index,[9],1.05 (inactive)
same,z-score,"[10]; MELAS cybrid survival, CellTiter-Glo 48 h, stronger effect = higher value",0.162 (inactive)
same,z-score,"[10]; Rieske KO mouse fibroblast survival, CellTiter-Glo 72 h",-1.7
same,viability,"[11]; at 0.000305 µM, OCI-C5x cells, with rucaparib 10 µM, 100% = cells with rucaparib alone",130% (inactive)
same,viability,"[11]; at 0.000305 µM, OCI-C5x cells, without rucaparib",128% (inactive)
same,viability,"[11]; at 0.000305 µM, OCI-P5x cells, with rucaparib 20 µM, 100% = cells with rucaparib alone",105% (inactive)
same,viability,"[11]; at 0.000305 µM, OCI-P5x cells, without rucaparib",104% (inactive)
same,viability,"[11]; at 0.00122 µM, OCI-C5x cells, with rucaparib 10 µM, 100% = cells with rucaparib alone",129% (inactive)
same,viability,"[11]; at 0.00122 µM, OCI-C5x cells, without rucaparib",123% (inactive)
same,viability,"[11]; at 0.00122 µM, OCI-P5x cells, with rucaparib 20 µM, 100% = cells with rucaparib alone",103% (inactive)
same,viability,"[11]; at 0.00122 µM, OCI-P5x cells, without rucaparib",104% (inactive)
same,viability,"[11]; at 0.00488 µM, OCI-C5x cells, with rucaparib 10 µM, 100% = cells with rucaparib alone",144% (inactive)
same,viability,"[11]; at 0.00488 µM, OCI-C5x cells, without rucaparib",128% (inactive)
same,viability,"[11]; at 0.00488 µM, OCI-P5x cells, with rucaparib 20 µM, 100% = cells with rucaparib alone",97.2% (active)
same,viability,"[11]; at 0.00488 µM, OCI-P5x cells, without rucaparib",101% (inactive)
same,viability,"[11]; at 0.0195 µM, OCI-C5x cells, with rucaparib 10 µM, 100% = cells with rucaparib alone",118% (inactive)
same,viability,"[11]; at 0.0195 µM, OCI-C5x cells, without rucaparib",131% (inactive)
same,viability,"[11]; at 0.0195 µM, OCI-P5x cells, with rucaparib 20 µM, 100% = cells with rucaparib alone",81.2% (active)
same,viability,"[11]; at 0.0195 µM, OCI-P5x cells, without rucaparib",97.1% (active)
same,viability,"[11]; at 0.0781 µM, OCI-C5x cells, with rucaparib 10 µM, 100% = cells with rucaparib alone",121% (inactive)
same,viability,"[11]; at 0.0781 µM, OCI-C5x cells, without rucaparib",138% (inactive)
same,viability,"[11]; at 0.0781 µM, OCI-P5x cells, with rucaparib 20 µM, 100% = cells with rucaparib alone",91.6% (active)
same,viability,"[11]; at 0.0781 µM, OCI-P5x cells, without rucaparib",104% (inactive)
same,viability,"[11]; at 0.313 µM, OCI-C5x cells, with rucaparib 10 µM, 100% = cells with rucaparib alone",123% (inactive)
same,viability,"[11]; at 0.313 µM, OCI-C5x cells, without rucaparib",132% (inactive)
same,viability,"[11]; at 0.313 µM, OCI-P5x cells, with rucaparib 20 µM, 100% = cells with rucaparib alone",69.9% (active)
same,viability,"[11]; at 0.313 µM, OCI-P5x cells, without rucaparib",79.9% (active)
same,viability,"[11]; at 1.25 µM, OCI-C5x cells, with rucaparib 10 µM, 100% = cells with rucaparib alone",135% (inactive)
same,viability,"[11]; at 1.25 µM, OCI-C5x cells, without rucaparib",150% (inactive)
same,viability,"[11]; at 1.25 µM, OCI-P5x cells, with rucaparib 20 µM, 100% = cells with rucaparib alone",82.3% (active)
same,viability,"[11]; at 1.25 µM, OCI-P5x cells, without rucaparib",77.6% (active)
same,viability,"[11]; at 5 µM, OCI-C5x cells, with rucaparib 10 µM, 100% = cells with rucaparib alone",8.92% (active)
same,viability,"[11]; at 5 µM, OCI-C5x cells, without rucaparib",7.82% (active)
same,viability,"[11]; at 5 µM, OCI-P5x cells, with rucaparib 20 µM, 100% = cells with rucaparib alone",5.56% (active)
same,viability,"[11]; at 5 µM, OCI-P5x cells, without rucaparib",34% (active)
same,inhibition,"[12]; at 0.5 µM, stronger effect = higher value",21.6% (inactive)
same,inhibition,"[12]; measured here: combination with BGB IC20, at 0.005 µM",-27.6%
same,inhibition,"[12]; measured here: combination with BGB IC40, at 0.005 µM",-6.96%
same,inhibition,"[12]; measured here: combination with BGB IC40, at 0.05 µM",9.02%
same,inhibition,"[12]; measured here: combination with cisplatin, at 0.5 µM, stronger effect = higher value",46.7%
same,inhibition,"[12]; measured here: combination with cisplatin, at 5 µM, stronger effect = higher value",110%
same,inhibition,"[13]; BGB combo, at 5 µM",99.4%
same,inhibition,[13]; at 0.5 µM,78.8% (inactive)
same,inhibition,"[13]; cisplatin combo, at 5 µM",99.8%
same,inhibition,"[13]; measured here: with BGB IC20 combination, at 0.5 µM",69%
same,inhibition,"[13]; measured here: with cisplatin IC20 combination, at 0.5 µM",82.8%
same,inhibition,"[13]; single agent, at 5 µM",99.8%
same,inhibition,"[14]; BGB IC20 combo, at 0.005 µM",27.4%
same,inhibition,"[14]; BGB IC40 combo, at 0.005 µM",31.8%
same,inhibition,"[14]; BGB IC40 combo, at 0.05 µM",93.6%
same,inhibition,[14]; at 0.5 µM,-23.7% (inactive)
same,inhibition,"[14]; cisplatin combo, at 0.05 µM",93.4%
same,inhibition,"[14]; cisplatin combo, at 0.5 µM",-34.8%
same,inhibition,"[14]; cisplatin combo, at 5 µM",-32%
same,inhibition,"[14]; measured here: 5 uM single agent, at 5 µM",-19.3%
same,inhibition,[15]; at 0.5 µM,87.5% (active)
same,inhibition,"[15]; measured here: with BGB IC20, at 0.5 µM",87.4%
same,inhibition,"[15]; measured here: with BGB IC20, at 5 µM",99.8%
same,inhibition,"[15]; measured here: with cisplatin IC20, at 0.5 µM",90.7%
same,inhibition,"[15]; measured here: with cisplatin IC20, at 5 µM",99.9%
same,inhibition,"[15]; single agent, at 5 µM",99.8%
same,inhibition,[16]; at 0.5 µM,43.7% (inactive)
same,inhibition,"[16]; measured here: BGB combination, at 0.5 µM",36%
same,inhibition,"[16]; measured here: BGB combination, at 5 µM",60%
same,inhibition,"[16]; measured here: cisplatin combination, at 0.5 µM",42%
same,inhibition,"[16]; measured here: cisplatin combination, at 5 µM",69.4%
same,inhibition,[17]; at 0.5 µM,52% (inactive)
same,inhibition,"[17]; cisplatin combination, at 0.5 µM",79.4%
same,inhibition,"[17]; cisplatin combination, at 5 µM",101%
same,inhibition,"[17]; measured here: BGB IC40 combination 0.05 uM, at 0.05 µM",30.2%
same,inhibition,"[17]; single agent, at 5 µM",108%
same,inhibition,[18]; at 0.5 µM,47.1% (inactive)
same,inhibition,"[18]; cisplatin combo, at 5 µM",96.9%
same,inhibition,"[18]; measured here: BGB IC40 combination, at 0.05 µM",20.1%
same,inhibition,"[18]; measured here: combination with cisplatin, at 0.5 µM",58.8%
same,inhibition,"[18]; single agent, at 5 µM",92.2%
